Test [1] in a line: ATG_CRE_CIS: Attagene CIS-FACTORIAL HepG2 Assay for human cAMP Responsive Element (CRE) binding protein 3 (AID 2282926). Conditions: HepG2 CRE cis-reporter, Attagene multiplexed mRNA; actives raise or lower the signal. Put shortly: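 Liver-derived HepG2, transfected with a CRE-containing reporter panel, exposed 24 h; transcript levels sized and quantified by capillary electrophoresis of labelled amplicons; signal changes either way referenced to vehicle.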

The nature of test [2]: ATG_CMV_CIS: Attagene CIS-FACTORIAL HepG2 Assay for human CMV (Internal Marker) (AID 2282928).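 Also: endpoint acts as a background internal control marker rather than a target.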 To be noted: HepG2 CMV promoter reporter, transcription factor profiling; actives raise or lower the signal. Summed up:
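Reporter transcripts from transfected HepG2 cells are isolated after 24 h of chemical dosing, reverse-transcribed and amplified. Fragments labeled with 6-FAM are cut with HpaI and quantified by capillary electrophoresis; DMSO defines baseline.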

Test [3] is described as follows: ATG_DR4_LXR_CIS: Attagene CIS-FACTORIAL HepG2 Assay for human Liver X Receptor (LXR), DR4 submotif (AID 2282929). To be noted: HepG2 Attagene DR4 cis-reporter, mRNA transcription; actives raise or lower the signal. Put shortly:
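DR4 cis-reporter in HepG2, 24 h exposure. Detection: RT-PCR, 6-FAM labelling, CE fragment analysis. Endpoint fitted bidirectionally, DMSO = baseline.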

The target of test [4] is Aryl hydrocarbon receptor (Homo sapiens) (UniProt P35869). As to the kind of experiment: ATG_Ahr_CIS: Attagene CIS-FACTORIAL HepG2 Assay for human Aryl Hydrocarbon Receptor (Ahr) (AID 2282930). Conditions: HepG2 AhR cis-factorial reporter transcription; actives raise or lower the signal. Put shortly: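 Endogenous factor activity is tracked through cis-promoter reporter units transfected into HepG2 cells. Transcript levels at 24 h are read by fluorescent RT-PCR and capillary electrophoresis, with activity in either direction scored relative to DMSO.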
Aryl hydrocarbon receptor (Homo sapiens), sequence (P35869 whole entry, looked up): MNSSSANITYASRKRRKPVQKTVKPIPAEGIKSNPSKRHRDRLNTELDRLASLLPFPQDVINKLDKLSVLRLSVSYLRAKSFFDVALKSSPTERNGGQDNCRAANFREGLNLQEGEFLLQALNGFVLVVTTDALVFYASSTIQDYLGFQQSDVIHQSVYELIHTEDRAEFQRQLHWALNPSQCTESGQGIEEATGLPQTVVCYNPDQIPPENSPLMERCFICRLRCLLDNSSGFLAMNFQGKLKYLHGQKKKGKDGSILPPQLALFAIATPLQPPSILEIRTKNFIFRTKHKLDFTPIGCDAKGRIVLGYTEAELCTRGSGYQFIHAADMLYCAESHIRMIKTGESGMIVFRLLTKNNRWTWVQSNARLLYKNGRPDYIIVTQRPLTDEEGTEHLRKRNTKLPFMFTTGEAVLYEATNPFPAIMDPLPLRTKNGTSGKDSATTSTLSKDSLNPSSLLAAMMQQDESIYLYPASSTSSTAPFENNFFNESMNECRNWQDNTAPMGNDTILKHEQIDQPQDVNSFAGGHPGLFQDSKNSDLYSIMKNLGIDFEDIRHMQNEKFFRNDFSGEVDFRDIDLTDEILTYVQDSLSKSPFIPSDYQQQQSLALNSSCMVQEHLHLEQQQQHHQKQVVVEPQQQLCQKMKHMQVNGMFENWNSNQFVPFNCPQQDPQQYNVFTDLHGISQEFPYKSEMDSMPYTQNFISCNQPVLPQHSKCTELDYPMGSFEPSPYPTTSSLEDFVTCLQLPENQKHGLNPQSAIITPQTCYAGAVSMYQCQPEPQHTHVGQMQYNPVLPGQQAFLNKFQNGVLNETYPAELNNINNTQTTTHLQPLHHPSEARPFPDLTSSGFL

A short description of test [5]: ATG_AP_1_CIS: Attagene CIS-FACTORIAL HepG2 Assay for human Activator Protein 1 (AP-1) (AID 2282931). Conditions: HepG2 Attagene cis-factorial AP-1 reporter mRNA; actives raise or lower the signal. Put shortly:
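Cis-regulated reporter units transiently expressed in HepG2 report endogenous transcription-factor activity. Signal: reporter mRNA at 24 h, via RT-PCR and fluorescent capillary electrophoresis. Endpoint derived by bidirectional fitting, DMSO as negative control.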

Test [6] can be described thus: ATG_AP_2_CIS: Attagene CIS-FACTORIAL HepG2 Assay for human Activator Protein 2 (AP-2) (AID 2282932). To be noted: HepG2 AP-2 cis-reporter, Attagene transcription factor profiling; actives raise or lower the signal. Put shortly:
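Liver-derived HepG2 line, cis-reporter system measuring endogenous factors; 24 h dosing; reporter mRNA detected by fluorescent RT-PCR and capillary electrophoresis.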

Test [7] can be described thus: ATG_BRE_CIS: Attagene CIS-FACTORIAL HepG2 Assay for human Bone Morphogenetic Protein (BMP) Response Element (BRE) (AID 2282933). Conditions: HepG2 BMP response element reporter, Attagene transcription factor profiling; actives raise or lower the signal. Summed up: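 HepG2 cells transiently transfected with multiplexed cis-element reporter units were dosed with chemical for 24 h. Reporter mRNA was measured by RT-PCR with fluorescent labelling, HpaI digestion and capillary electrophoresis; bidirectional fitting relative to DMSO.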

Test [8] addresses Retinoic acid receptor alpha (Homo sapiens) (UniProt P10276). As to the kind of experiment: ATG_DR5_RAR_CIS: Attagene CIS-FACTORIAL HepG2 Assay for human Retinoic Acid Receptor Alpha (RARE), DR5 submotif (AID 2282934).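 As to AC50: reporter responds to endogenous RAR alpha beta and gamma in HepG2 not RARA alone.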 To be noted: HepG2 Attagene cis-factorial RARE DR5 reporter, mRNA; actives raise or lower the signal. Summed up: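 After 24 h of chemical exposure, transiently transfected HepG2 cells were lysed for total RNA; the DR5-regulated reporter transcript was quantified via RT-PCR and capillary electrophoresis, with activity fitted bidirectionally against DMSO.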

Test [9] deals with Transcription factor E2F1 (Homo sapiens) (UniProt Q01094). As to the kind of experiment: ATG_E2F_CIS: Attagene CIS-FACTORIAL HepG2 Assay for human E2F Transcription Factor 1 (AID 2282935). To be noted: HepG2 Attagene cis-reporter, E2F reporter RNA transcripts; actives raise or lower the signal. Put shortly:
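Liver-derived HepG2 cells expressing transfected promoter-driven reporter units received test chemical for 24 hours. Signal gains or losses were fitted bidirectionally against DMSO.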

The nature of test [10]: ATG_E_Box_CIS: Attagene CIS-FACTORIAL HepG2 Assay for human Enhancer Box (E-box) (AID 2282936). Conditions: HepG2 E-box cis-reporter transcription, actives raise or lower the signal. Summed up:
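In this cell-based setup, HepG2 cells bearing transfected promoter-driven reporter units were exposed to chemicals for 24 h; reporter transcripts were amplified, 6-FAM-labelled, cut with HpaI and sized by capillary electrophoresis.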

The nature of test [11]: ATG_M_61_CIS: Attagene CIS-FACTORIAL HepG2 Assay for M61 Transcription Factor (Internal Marker) (AID 2282937). Conditions: HepG2 Attagene CIS-FACTORIAL M61 internal marker reporter; actives raise or lower the signal. Summed up:
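Background-control endpoint: HepG2 cells with cis-regulated reporter constructs, 24 h exposure, reporter mRNA detected via fluorescent primer extension and capillary electrophoresis; values from bidirectional fitting with DMSO baseline.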

A short description of test [12]: ATG_EGR_CIS: Attagene CIS-FACTORIAL HepG2 Assay for human Early Growth Response 1 (EGR1) (AID 2282938). To be noted: HepG2 Attagene CIS-FACTORIAL EGR reporter mRNA; actives raise or lower the signal. Put shortly: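 Endpoint derived by bidirectional fitting versus DMSO vehicle. Method: cis-promoter reporter units transfected into HepG2, 24 h dosing, RNA isolation, RT-PCR with 6-FAM primer extension and HpaI digestion, then capillary electrophoresis fluorescence detection.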

Test [13] in a line: ATG_M_19_CIS: Attagene CIS-FACTORIAL HepG2 Assay for M19 Transcription Factor (Internal Marker) (AID 2282939). To be noted: HepG2 Attagene CIS-FACTORIAL M19 internal marker reporter; actives raise or lower the signal. Summed up: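 HepG2 cells transiently transfected with cis-regulated multiple reporter transcription units were dosed for 24 h; reporter mRNA was quantified by RT-PCR, 6-FAM primer-extension labelling, HpaI digestion and capillary electrophoresis, with bidirectional fitting against DMSO baseline.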

The nature of test [14]: ATG_Ets_CIS: Attagene CIS-FACTORIAL HepG2 Assay for human Erythroblast Transformation Specific (ETS) (AID 2282941). Conditions: HepG2 ETS cis-reporter transcription, actives raise or lower the signal. Put shortly:
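Bidirectional fit versus DMSO of reporter mRNA signal, detected by RT-PCR and capillary electrophoresis in HepG2 cells transiently transfected with cis-element reporters and dosed 24 h.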

Test [15] deals with Hepatocyte nuclear factor 3-beta (Homo sapiens) (UniProt Q9Y261). In words: ATG_FoxA2_CIS: Attagene CIS-FACTORIAL HepG2 Assay for human Forkhead box A2 (FOXA2) (AID 2282942). Conditions: HepG2 cis-reporter transcription factor activity, 24 h; actives raise or lower the signal. Put shortly:
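Measured: reporter mRNA induction or loss in HepG2 transiently carrying multiple cis-regulated reporter units, 24 h after dosing. Quantified by RT-PCR plus capillary electrophoresis, normalised to DMSO.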

A short description of test [16]: ATG_FoxO_CIS: Attagene CIS-FACTORIAL HepG2 Assay for human Forkhead box O (FoxO) (AID 2282943). Conditions: HepG2 Attagene cis-reporter, FoxO element, mRNA; actives raise or lower the signal. Put shortly:
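Transfected HepG2 reporter cells exposed to test chemical for 24 h; reporter RNA measured by reverse transcription, PCR and fluorescent capillary electrophoresis; curves fitted for increases and decreases against DMSO.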

Test [17] in a line: ATG_GATA_CIS: Attagene CIS-FACTORIAL HepG2 Assay for human GATA Binding Protein (AID 2282944). Conditions: HepG2 GATA cis-element reporter, Attagene multiplex mRNA; actives raise or lower the signal. Put shortly: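 HepG2 cells transiently transfected with multiplexed cis-element reporter units reflecting endogenous transcription factor activity; reporter mRNA measured after 24 h dosing by RT-PCR, 6-FAM labeling, HpaI digestion and capillary electrophoresis. Bidirectional fitting versus DMSO baseline.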

The nature of test [18]: ATG_GLI_CIS: Attagene CIS-FACTORIAL HepG2 Assay for human Zinc Finger Protein GLI1 (AID 2282945). To be noted: HepG2, Attagene cis-factorial reporter mRNA, GLI element; actives raise or lower the signal. Summed up: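 Transiently transfected HepG2 cells report endogenous transcription factor activity via cis-element-driven reporter units. After 24 h compound exposure, reporter mRNA was measured by RT-PCR with capillary electrophoresis; bidirectional fitting against DMSO baseline.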

The nature of test [19]: ATG_ERE_CIS: Attagene CIS-FACTORIAL HepG2 Assay for Estrogen Response Element (ERE) (AID 2282940). Conditions: HepG2 ERE cis-reporter, Attagene RNA transcript; actives raise or lower the signal. Summed up: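 HepG2 cells transiently transfected with cis-promoter-driven multiplexed reporter transcription units report endogenous TF activity. After 24 h compound exposure, reporter mRNA is quantified by RT-PCR with capillary electrophoresis fluorescence; bidirectional fitting versus DMSO baseline.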

For test [20], the target named is CCAAT/enhancer-binding protein beta (Homo sapiens) (UniProt P17676). In words: ATG_C_EBP_CIS: Attagene CIS-FACTORIAL HepG2 Assay for human CCAAT/Enhancer Binding Protein (C/EBP) beta (AID 2282927). Conditions: HepG2 Attagene cis-factorial transcription factor reporter; actives raise or lower the signal. Put shortly:
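HepG2, transient MRTU transfection, 24 h treatment. RT-PCR plus CE fluorescence; DMSO negative control, bidirectional fit.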

The source made the active and inactive calls. The calls were made as follows: active = hit-call score of the fitted dose curve at least 0.9, where 1 is the maximum; inactive = score below 0.9.

Hepatocyte nuclear factor 3-beta (Homo sapiens), sequence (Q9Y261 whole entry, looked up): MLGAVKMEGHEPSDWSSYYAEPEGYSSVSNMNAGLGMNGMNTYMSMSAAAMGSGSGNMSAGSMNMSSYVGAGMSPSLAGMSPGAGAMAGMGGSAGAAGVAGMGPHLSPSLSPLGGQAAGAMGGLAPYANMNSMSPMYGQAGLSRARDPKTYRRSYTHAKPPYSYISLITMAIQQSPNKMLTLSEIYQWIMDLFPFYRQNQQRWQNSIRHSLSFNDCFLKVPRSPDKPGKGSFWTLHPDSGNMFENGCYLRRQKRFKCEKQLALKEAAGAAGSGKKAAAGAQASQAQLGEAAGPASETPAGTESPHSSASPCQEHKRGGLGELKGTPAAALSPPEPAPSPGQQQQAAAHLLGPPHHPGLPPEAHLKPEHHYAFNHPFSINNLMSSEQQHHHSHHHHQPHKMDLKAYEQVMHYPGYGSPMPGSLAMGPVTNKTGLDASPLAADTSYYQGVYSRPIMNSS
Retinoic acid receptor alpha (Homo sapiens), sequence (P10276 whole entry, looked up): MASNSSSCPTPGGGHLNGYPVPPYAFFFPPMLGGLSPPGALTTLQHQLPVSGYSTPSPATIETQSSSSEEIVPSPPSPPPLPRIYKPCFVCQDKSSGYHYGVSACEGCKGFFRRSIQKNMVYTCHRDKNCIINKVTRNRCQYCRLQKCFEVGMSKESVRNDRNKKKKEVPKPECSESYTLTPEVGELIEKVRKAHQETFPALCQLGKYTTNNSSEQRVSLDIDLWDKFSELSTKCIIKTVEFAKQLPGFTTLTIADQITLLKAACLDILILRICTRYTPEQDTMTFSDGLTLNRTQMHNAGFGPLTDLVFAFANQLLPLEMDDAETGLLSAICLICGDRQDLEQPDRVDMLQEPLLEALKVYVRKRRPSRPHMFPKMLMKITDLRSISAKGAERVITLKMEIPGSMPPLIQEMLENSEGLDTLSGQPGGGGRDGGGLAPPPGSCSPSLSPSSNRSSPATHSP
Transcription factor E2F1 (Homo sapiens), sequence (Q01094 whole entry, looked up): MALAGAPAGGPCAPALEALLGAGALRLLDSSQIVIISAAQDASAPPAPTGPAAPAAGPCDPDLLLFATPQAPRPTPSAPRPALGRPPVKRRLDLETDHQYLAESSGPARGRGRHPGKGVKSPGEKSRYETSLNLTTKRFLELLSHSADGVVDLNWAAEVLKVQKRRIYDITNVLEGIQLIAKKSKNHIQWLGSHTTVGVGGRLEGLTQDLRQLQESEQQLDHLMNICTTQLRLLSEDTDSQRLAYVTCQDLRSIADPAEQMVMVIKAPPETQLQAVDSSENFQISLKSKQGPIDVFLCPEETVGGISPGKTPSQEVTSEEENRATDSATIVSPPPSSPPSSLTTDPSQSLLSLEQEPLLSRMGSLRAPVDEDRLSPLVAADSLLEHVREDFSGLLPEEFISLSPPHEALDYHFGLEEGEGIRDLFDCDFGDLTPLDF
CCAAT/enhancer-binding protein beta (Homo sapiens), sequence (P17676 whole entry, looked up): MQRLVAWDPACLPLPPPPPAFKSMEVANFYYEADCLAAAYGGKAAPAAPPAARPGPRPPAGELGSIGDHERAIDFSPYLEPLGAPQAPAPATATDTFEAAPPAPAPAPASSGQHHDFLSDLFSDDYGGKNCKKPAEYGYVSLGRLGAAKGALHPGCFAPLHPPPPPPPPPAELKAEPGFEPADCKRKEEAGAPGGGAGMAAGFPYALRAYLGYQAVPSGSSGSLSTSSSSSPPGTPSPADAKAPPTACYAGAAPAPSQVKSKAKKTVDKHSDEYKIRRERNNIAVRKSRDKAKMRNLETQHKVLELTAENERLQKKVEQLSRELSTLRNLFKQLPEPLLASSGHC

As for `C[C@H](CCC(=O)NCC(=O)O)[C@H]1CC[C@H]2[C@@H]3[C@H](O)C[C@@H]4C[C@H](O)CC[C@]4(C)[C@H]3C[C@H](O)[C@]12C`, the compound was called inactive in test [1], in test [2], in test [3], in test [4], in test [5] and in test [6]. In addition, the call in test [7], in test [8], in [9], in [10], in [11] and in test [12] was inactive. Further, the compound was classed as inactive in test [13], in [14], in test [15], in [16], in test [17] and in test [18].
As to `C1CCOC1`, the compound was classed as inactive in test [1], in test [2], in [4], in test [5], in test [6] and in test [8]. Moreover, the call in [9], in test [10], in test [11], in test [12], in [13] and in test [14] was inactive. The result in test [15], in test [16], in test [17] and in test [18] was inactive.
With `NC(=S)NNC(N)=S`, the compound was classed as inactive in test [1], in test [2], in [3], in [4], in test [5] and in [6]. In addition, the compound was called inactive in test [7], in test [8], in test [9], in [10], in test [11] and in [13]. For the same compound, the compound was classed as inactive in [14], in test [15], in test [16], in [17] and in test [18].
In the case of `O=P(O)(O)O`, the compound was classed as inactive in test [1], in [2], in [3], in test [4], in test [6] and in test [8]. Moreover, the result in test [9], in [10], in test [11], in [12], in test [14] and in test [15] was inactive. The compound was called inactive in test [16], in [17] and in [18].
What is called AC50 is the concentration at which the activity in the assay is half-maximal. For the compound `CCCCCCCCCCCC(=O)OCC(O)CO` (centres undefined), the AC50 in test [1] is 48.2 µM (active); in [4], 21.3 µM (active); in test [5], 158 µM (active); in test [8], 100 µM (active). Further, the compound was classed as inactive in test [2], in test [3], in [6], in [7], in test [9] and in test [10]. Further, the result in test [11], in test [12], in test [13], in test [19], in test [14] and in [15] was inactive. The outcome in test [16], in test [17] and in test [18] was inactive.
As to `Nc1ccccc1[N+](=O)[O-]`, the outcome in test [1], in [2], in test [4], in [5], in [6] and in [7] was inactive. For the same compound, the compound was called inactive in [8], in [10], in test [11], in test [12], in test [13] and in test [14]. The compound was classed as inactive in test [15], in [16], in test [17] and in test [18].
In the case of `Nc1c(S(=O)(=O)O)cc(Br)c2c1C(=O)c1ccccc1C2=O`, the outcome in [1], in test [20], in test [6], in test [7], in test [8] and in test [9] was inactive. The result in test [10], in test [11], in [12], in [13], in test [14] and in test [15] was inactive. Besides, the compound was called inactive in test [16], in test [17] and in test [18]. In addition, the figures for the AC50 in [4] and in test [19] were 9.82 µM (active) and 31.9 µM (active), respectively.
For the compound `C=C[Si]1(C)O[Si](C)(C=C)O[Si](C)(C=C)O[Si](C)(C=C)O1` (centres undefined), the outcome in test [1], in test [4], in [6], in [7], in test [8] and in test [10] was inactive. The result in test [11], in test [12], in test [13], in test [14], in test [15] and in test [17] was inactive. In [18], the outcome was inactive. Besides, the AC50 in test [2] is 51.7 µM (active); in test [3], 4.46 µM (active); in test [5], 36.1 µM (active).

(Values after PubChem BioAssay (EPA / NIEHS).)
